Screens from PubChem BioAssay.
Only some compounds are listed: those with a hit (about 5.2% of all), similar ones and a draw of the others.
A3A deaminase: APOBEC3A ssDNA deaminase inhibitors, primary screen, selectivity assay for APOBEC3G inhibitor project, biochemical, FAM/TAMRA oligo cleavage fluorescence; DNA dC->dU-editing enzyme APOBEC-3A (Homo sapiens), P31941; recombinant A3A, FAM/TAMRA ssDNA deamination fluorescence; inhibition, % at 20 µM; 0.41% of 330,000 active;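 active means at least 40% inhibition at 20 µM here, with at most 30% in a related deaminase screen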;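 further: plate controls were A3A with DMSO for no effect and wells lacking A3A enzyme for full effect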
Target sequence (P31941 whole entry, looked up): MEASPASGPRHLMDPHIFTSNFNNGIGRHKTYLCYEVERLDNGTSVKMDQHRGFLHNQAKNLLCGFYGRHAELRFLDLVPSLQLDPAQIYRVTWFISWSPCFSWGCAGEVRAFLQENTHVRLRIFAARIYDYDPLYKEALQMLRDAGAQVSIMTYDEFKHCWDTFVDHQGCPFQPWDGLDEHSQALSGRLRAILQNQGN
Yeast superoxide: reduction of superoxide in aged yeast, primary screen, HTS | S. cerevisiae aged cells, superoxide DHE fluorescence; stronger effect = lower value | superoxide response (% of plate mean), % at 10 µM | 0.18% of 330,000 active | AID 2690, 2010;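 active means superoxide response under a set limit, about three screen SD below normal, cut at about 65% in these data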;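 further: yeast aged for seven days with compound at 30 °C before DHE staining; 100% = average MFI of all compound-treated wells on the plate with controls excluded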
NRP1-CendR mod: modulators of CendR peptide binding to NRP-1, primary screen, biochemical, fluorescence polarization, uHTS. Neuropilin-1 (Homo sapiens), O14786. FAM-RPARPAR peptide binding to NRP-1. inhibition, % at 25 µM. 0.85% of 360,000 active;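 active means inhibition or corrected inhibition above about 18%, plus a signal ratio from 0.5 to 1.5, limit read from the data, passing the limit was not always enough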
A3G deaminase: APOBEC3G DNA deaminase inhibitors, primary screen, biochemical, fluorescence, single-stranded DNA substrate, uHTS; inhibition, % at 20 µM; recombinant A3G, ssDNA deamination FAM/TAMRA fluorescence; 0.28% of 330,000 active; DNA dC->dU-editing enzyme APOBEC-3G (Homo sapiens), Q9HC16;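 active means inhibition of at least 40% at 20 µM, with no more than 30% in the related APOBEC3A deaminase screen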;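 further: plate controls were DMSO wells with A3G for no effect and wells lacking A3G enzyme for full effect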
ALR inh: inhibitors of human ALR sulfhydryl oxidase, primary screen, biochemical, H2O2 detection, HRP-luminol luminescence, single point. inhibition, % (concentration not given with the values). purified ALR, DTT oxidation. FAD-linked sulfhydryl oxidase ALR (Homo sapiens), P55789. 3.8% of 290,000 active. AID 485317, 2010;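 active means mean replicate inhibition above about 79%, with every replicate also reaching it, limit read from the data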
Target sequence (P55789 whole entry, looked up): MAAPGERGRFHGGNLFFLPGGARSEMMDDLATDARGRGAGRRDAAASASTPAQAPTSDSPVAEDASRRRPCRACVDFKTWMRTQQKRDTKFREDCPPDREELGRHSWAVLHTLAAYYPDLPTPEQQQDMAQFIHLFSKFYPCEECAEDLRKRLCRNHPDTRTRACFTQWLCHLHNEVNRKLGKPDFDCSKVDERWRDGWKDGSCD
PfM18AAP inh-1: PfM18AAP inhibitors, malaria aminopeptidase, primary screen, biochemical, QFRET, recombinant enzyme; M18 aspartyl aminopeptidase (Plasmodium falciparum 3D7); H-Glu-NHMec fluorogenic cleavage; inhibition, % at 7.35 µM; 1.2% of 290,000 active;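 active means inhibition above the campaign mean inhibition over all tested compounds plus 3 SD, cut at about 28% in these data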;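 further: 0% = plate median of test compound wells and 100% = 2 mM ZnCl2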
PfM18AAP inh-2: PfM18AAP inhibitors, malaria aminopeptidase, confirmation, biochemical, QFRET, recombinant enzyme, triplicate; shares compounds with PfM18AAP inh-1; H-Glu-NHMec fluorogenic cleavage; inhibition, % at 7.35 µM; 28% of 2,400 active; AID 2170, 2009;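 active means mean inhibition over replicate wells above the hit cutoff set for the earlier primary screen, cut at about 29% in these data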;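 further: 0% = median of test compound wells and 100% = 2 mM ZnCl2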
CTSL1 counter: cathepsin L1 inhibitors, retest, confirmation, counter-screen for PFM18AAP inhibitor project, biochemical, QFRET, triplicate. inhibition, % at 5.96 µM. 2,400 tested, under 10 active. purified cathepsin L1, Z-Leu-Arg-MCA fluorescence. shares compounds with PfM18AAP inh-1;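 active means average inhibition across replicates above the hit cutoff set in the earlier primary screen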;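 further: 0% = median of test compound wells and 100% = Z-Phe-Ala-diazomethylketone 1 µM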
Superoxide pick: superoxide lowering in aged yeast cells, confirmation, cherry picked compounds. S. cerevisiae aging, superoxide DHE fluorescence; stronger effect = lower value. 1% of 850 active. shares compounds with Yeast superoxide. AID 434994, 2010. superoxide response (% of plate), % at 10 µM;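 active means superoxide signal below 65% of the plate average of sample wells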;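 further: cells aged with compound for 7 days at 30 degrees C before staining; 100% equals mean DHE fluorescence of all compound wells on the plate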
DHE fluor count: DHE quenching or ROS scavenging interference in aged yeast, artefact control for yeast caloric restriction mimetic project, S. cerevisiae BY4741, flow cytometry; fluorescence response, % at 10 µM; shares compounds with Yeast superoxide; AID 435000, 2010; DHE fluorescence; stronger effect = lower value; 850 tested, under 10 active;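 active means fluorescence response below 15%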;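 further: percent of the mean fluorescence averaged over all compound wells on the plate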
APOBEC3A confirm: APOBEC3A deaminase inhibitors, retest, confirmation, selectivity assay for APOBEC3G inhibitor project, biochemical, single concentration, fluorescence readout. shares compounds with A3A deaminase. recombinant A3A, ssDNA deaminase UDG fluorescence assay. inhibition, % at 20 µM. 63% of 1,400 active;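 active means inhibition reaching a set limit, 80% of the first screen's cutoff, at 20 µM in any replicate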;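 further: plate controls were DMSO wells with A3A for no effect and wells lacking A3A enzyme for full effect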
UDG ctr A3A: E. coli UDG inhibitors, confirmation, counter-screen for APOBEC3A inhibitor project, biochemical, single concentration, fluorescence, FAM/TAMRA oligo. shares compounds with A3A deaminase. UDG counterscreen, FAM/TAMRA uracil oligo fluorescence. inhibition, % at 20 µM. 1,000 tested, under 10 active; call rule not given here
APOBEC3G confirm: APOBEC3G deaminase inhibitor retest, confirmation, biochemical, fluorescence, single-stranded DNA substrate, single concentration. AID 493152, 2011. inhibition, % at 20 µM. 72% of 890 active. shares compounds with A3G deaminase. recombinant A3G ssDNA deaminase, UDG/FAM-TAMRA fluorescence;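 active means inhibition reaching a set limit in any replicate at 20 µM, the limit being 80% of the first screen's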
UDG ctr A3G: E. coli UDG inhibitors, confirmation, counter-screen for APOBEC3G inhibitor project, biochemical, single concentration, fluorescence, FAM/TAMRA oligo. AID 504715, 2011. shares compounds with A3G deaminase. 710 tested, under 10 active. inhibition, % at 20 µM. UDG counterscreen;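 active means compounds giving 40% or more inhibition at 20 µM in any one of the three replicates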;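 further: plate controls were DMSO wells with UDG and oligo for no effect and DMSO wells lacking both for full effect; inhibitors lower the FAM signal released by uracil excision and alkaline cleavage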
Target sequence (P12295 whole entry, looked up): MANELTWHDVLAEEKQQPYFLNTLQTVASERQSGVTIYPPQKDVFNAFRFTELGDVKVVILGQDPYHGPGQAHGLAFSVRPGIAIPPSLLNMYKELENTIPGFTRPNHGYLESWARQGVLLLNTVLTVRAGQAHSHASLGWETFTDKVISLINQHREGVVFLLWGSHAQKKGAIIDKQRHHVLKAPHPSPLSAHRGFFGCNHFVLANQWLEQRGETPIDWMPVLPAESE
The depositor's hits bear a star; i = inactive; . = not tested or not shown; + = active, no number.

SMILES	A3A deaminase	Yeast superoxide	NRP1-CendR mod	A3G deaminase	ALR inh	PfM18AAP inh-1	PfM18AAP inh-2	CTSL1 counter	others
CCOc1ccc(CNc2ccc3c(c2)ncn3C(C)(C)C)cc1	-2.7	93.4	4.3	0.4	67.8	6.2	.	.
COc1ccc(/C=C2\SC(=S)N(CC(=O)OCC(=O)Nc3ccc([N+](=O)[O-])cc3OC)C2=O)cc1	.	.	-0.7	.	.	21.1	.	.
CCOc1ccc(C(=O)N2CCN(c3ccccc3)CC2)cc1	2.5	97.3	4.4	6.1	25.2	9.8	.	.	Superoxide pick=96.2;DHE fluor count=95.2
O=C(CN1CCN(c2ccccn2)CC1)Nc1ccc(F)cc1	2.2	97.5	-0.2	0.6	5.5	12.3	.	.	Superoxide pick=96.1;DHE fluor count=90.6
COc1ccccc1NS(=O)(=O)c1cc(NC(=O)c2sccc2C)ccc1N1CCCC1	-1.2	95.6	5.7	42.1*	-2.6	56.0*	7.8	-2.2	APOBEC3G confirm=+;UDG ctr A3G=-3.1
CC(C)n1c(SCC(=O)Nc2nncs2)nnc1-c1ccco1	66.2*	106.5	.	22.9	2.6	74.1*	60.2*	-2.6	APOBEC3A confirm=53.0*;UDG ctr A3A=-2.2
O=C(Nc1cc(F)cc(F)c1)c1sc(Cl)nc1-c1ccccc1	2.2	94.5	-11.4	-5.3	-17.9	2.8	.	.
COc1ccc(NC(=O)CSc2nccn2Cc2ccccc2)cc1	1.4	98.6	-16.0	13.0	-5.3	2.5	.	.
COC(=O)c1cc[n+](CC(=O)c2ccccc2)cc1	1.2	102.5	0.1	4.8	-10.7	-1.5	.	.
CN(C)S(=O)(=O)c1cccc(-n2sc3ccccc3c2=O)c1	-3.2	110.3	8.4	85.3*	.	43.4*	42.6*	2.1	APOBEC3G confirm=93.4*;UDG ctr A3G=-1.9
Cc1cc(N/N=C/c2ccc(O)cc2)nc(NS(=O)(=O)c2ccccc2)n1	48.7*	107.9	13.3	16.4	3.7	43.3*	-43.4	5.2	APOBEC3A confirm=39.0*;UDG ctr A3A=-2.6
C[n+]1cccc(C2C(C#N)=C(N)Oc3c2ccc2ccccc32)c1 (stereo not given)	41.0*	107.0	12.4	15.3	14.1	37.7*	-26.3	-5.5	APOBEC3A confirm=30.6*;UDG ctr A3A=-1.4
Cc1nc2ccccn2c1C(=O)NNC(=O)Nc1cccc(C(F)(F)F)c1	-6.8	64.1*	11.5	-1.6	35.7	64.3*	33.4*	7.8	Superoxide pick=104.8;DHE fluor count=89.4
O=c1c2ccccc2sn1-c1ccccc1	-0.9	104.5	-4.4	86.8*	58.7	56.3*	51.6*	-0.1	APOBEC3G confirm=91.4*;UDG ctr A3G=-3.7
COc1cc(S(=O)(=O)Nc2ccccc2C)ccc1Cl	1.4	97.8	11.7	-1.6	.	-5.5	.	.	Superoxide pick=100.2;DHE fluor count=99.8
COc1ccc2c(CN(C)c3ccccc3)cc(=O)oc2c1	.	.	5.7	.	.	6.3	.	.
COc1cc(SC)ccc1C(=O)N1CCN(c2ccc(O)cc2)CC1	-4.5	85.8	3.6	-9.3	98.7*	37.4*	-10.3	-1.6	Superoxide pick=100.1;DHE fluor count=93.7
COCc1cc(C)c(C#N)c(=S)[nH]1	1.8	95.0	-12.4	79.8*	20.5	31.8*	34.8*	-0.8	APOBEC3G confirm=79.5*;UDG ctr A3G=-3.4
Cc1csc2nc3ccccc3c(=O)n12	-1.0	106.1	2.0	-2.6	1.4	-5.1	.	.
COc1ccccc1NS(=O)(=O)c1cc(NC(=O)c2cccs2)ccc1N1CCCC1	3.0	112.6	0.0	40.2*	-4.6	36.1*	-4.0	3.4	APOBEC3G confirm=62.9*;UDG ctr A3G=-1.9
O=c1c2ccccc2sn1-c1ccc(S(=O)(=O)N2CCCC2)cc1	3.8	91.1	-4.9	77.9*	7.3	33.1*	-22.5	-3.6	APOBEC3G confirm=82.5*
O=C(O)c1ccc(COc2ccccc2/C=C2\NC(=O)N(Cc3ccccc3)C2=O)cc1	-2.1	92.5	-11.7	-6.0	7.4	-1.8	.	.
Cc1ccc(N2C(=O)C3ON(c4ccccc4)C(CC(C)C)C3C2=O)cc1 (stereo not given)	2.0	i	-4.1	-6.0	-5.5	-1.4	.	.
CC(C)(C)OC(=O)NCc1ccc(CNC(=O)c2[nH]cnc2C(=O)N[C@@H](Cc2ccccc2)C(=O)OC(C)(C)C)cc1	-2.9	103.8	15.7	-6.1	-4.2	-14.4	.	.
COC(c1ccccc1)c1c(-c2ccccc2)nn(C)c1Cl (stereo not given)	-2.3	97.9	2.1	-11.4	-13.9	-4.1	.	.
O=C(CCCOc1ccccc1)N1CCCCC1	-6.5	103.6	3.8	-7.2	.	-2.5	.	.
CCCn1c(C(CO)Nc2nc(-c3cccc(Br)c3)cs2)nc2ccccc21 (stereo not given)	-4.5	105.3	-1.4	-6.0	.	8.3	.	.
Cc1ccc(-n2sc3ccccc3c2=O)cc1S(=O)(=O)N1CCCCC1	1.0	108.8	-30.1	74.9*	.	39.9*	66.2*	-0.8	APOBEC3G confirm=72.5*
COc1cccc(NS(=O)(=O)c2c(C)cc(C)cc2C)c1	-0.6	97.6	-1.2	-6.8	-10.9	2.2	.	.	Superoxide pick=95.0;DHE fluor count=92.3
O=C1CC(c2ccco2)CC(O)=C1C=Nc1cc(Cl)ccc1O (stereo not given)	55.4*	89.1	-22.9	29.2	1.8	33.2*	-10.3	0.2	APOBEC3A confirm=54.3*
